Each structure is given as a SMILES string. Results filed as inconclusive are left out. Calls of active or inactive are those of the source. Calls follow the shape of the dose curve; as a rule, active = well fitted cell-killing curve with a large enough effect; inconclusive = small, poorly fitted or top-dose-only effect, or effect the other way; inactive = no such curve, though single readings can be large or run the other way.
Potency is read from the fitted curve at half-maximal effect.

A short description of the assay: Quantitative High-Throughput drug screen in 47 multiple myeloma cell lines against the NCATS MIPE library collection: EJM_DSMZ cell viability assay (AID 1918926; also: nearly all actives have a fitted effect of over 30% in size). The settings on record: EJM myeloma cell viability, CellTiter-Glo ATP, 48 h; series mostly up to 45.8 µM. The source says:
PI: Beverly A. Mock Ph.D.
Laboratory of Cancer Biology and Genetics,
Center for Cancer Research, National Cancer Institute,
National Institute of Health, Bethesda, Maryland
Drug resistance and disease progression are common in multiple myeloma (MM) patients, underscoring the need for new therapeutic combinations. […] We hypothesized that effective combinations would reduce MYC expression and enhance p16 activity. […] These preclinical data identify potentially useful drug combinations for evaluation in drug-resistant MM and reveal potential mechanisms of combined drug sensitivity.
Described herein is the primary MIPE qHTS used to cherrypick compounds. Validated compounds were then further tested for potential synergistic activiy.
[1] Peat TJ, Gaikwad SM, Dubois W, Gyabaah-Kessie N, Zhang S, Gorjifard S, Phyo Z, Andres M, Hughitt VK, Simpson RM, Miller MA, Girvin AT, Taylor A, Williams D, D'Antonio N, Zhang Y, Rajagopalan A, Flietner E, Wilson K, Zhang X, Shinn P, Klumpp-Thomas C, McKnight C, Itkin Z, Chen L, Kazandijian D, Zhang J, Michalowski AM, Simmons JK, Keats J, Thomas CJ, Mock BA. Drug combinations identified by high-throughput screening promote cell cycle transition and upregulate Smad pathways in myeloma. Cancer Lett. 2023 Aug 1;568:216284. doi: 10.1016/j.canlet.2023.216284. Epub 2023 Jun 24. PMID: 37356470; PMCID: PMC10408729.
SEQUENCE No. (e.g., 1, 2, 3, etc.); […] (e.g., Cells, Incubation, Reagent, etc.); VALUE and DESCRIPTION.
1; Cells; 5 uL; white, solid bottom 1536-well Greiner assay plate.
2; Compounds; 23 nL; Kalypsis pin tool (Wako USA) equipped with a 1536-well pin head to transfer to the assay plates.
3; Incubation; 48 hours; 37C incubation.
4; Reagent;5uL; CellTiter Glo (Promega).
5; Detector; 425V; Luminescence; Viewlux PerkinElmer.
NOTES (numbers refer to Sequence numbers above)
1. The cell-based screening methods employed in this study were like those previously published. Briefly, the corresponding myeloma cell lines were screened in 1,536-well plates with 500 cells, 5-uL per well for inhibition of cell viability (assessed by measuring ATP levels with CellTiterGlo).
2. NCATS MIPE 4.0 library of approved and investigational drugs were added using the Kalypsis pin tool. Wells treated with DMSO only for 100% viability and media only wells for 0% viability were used as controls.
3. The assay plates were covered and incubated for 48 hours in a 37C, 5% CO2 incubator with controlled humidity.
4. After 48 hours, CellTilter-GloTM luminescent substrate mix (Promega) reagent was added to the assay plate and plates we incubated for 5 min at room temperature.
5. Signal was measured as median relative luminescence units on a ViewLux (PerkinElmer) multiplate reader.
[1] Heske CM, Davis MI, Baumgart JT, Wilson K, Gormally MV, Chen L, Zhang X, Ceribelli M, Duveau DY, Guha R, Ferrer M, Arnaldez FI, Ji J, Tran HL, Zhang Y, Mendoza A, Helman LJ, Thomas CJ. Matrix Screen Identifies Synergistic Combination of PARP Inhibitors and Nicotinamide Phosphoribosyltransferase (NAMPT) Inhibitors in Ewing Sarcoma. Clin Cancer Res. 2017 Dec 1;23(23):7301-7311. doi: 10.1158/1078-0432.CCR-17-1121. Epub 2017 Sep 12. PMID: 28899971; PMCID: PMC6636827.
In general terms: Cellular ATP, detected with luciferase, serves as a proxy for viable cell number.
Take `C[C@]12CCC(=O)C=C1[C@@H]1CC1[C@H]1[C@H]3[C@@H]4C[C@H]4[C@@]4(CCC(=O)O4)[C@@]3(C)CC[C@H]12` (stereo not given in full): the Potency result is “inactive”.
The result for `CNC(=O)c1cccc(-c2ccc3c(N4CCOC[C@H]4C)nc(N4CCOC[C@H]4C)nc3n2)c1` reads 1.66 µM (active); that for `COc1cc(CCc2cc(NC(=O)c3ccc(N4C[C@@H](C)N[C@@H](C)C4)cc3)n[nH]2)cc(OC)c1`, 18.7 µM (active); that for `CN[C@H]1[C@@H](O)[C@@H]2O[C@@H]3O[C@H](C)CC(=O)[C@]3(O)O[C@@H]2[C@@H](NC)[C@H]1O`, 0.166 µM (active).
Turning to `C[C@H](NC(=O)[C@@H](O)c1cc(F)cc(F)c1)C(=O)N[C@@H]1C(=O)N(C)c2ccccc2-c2ccccc21`, the Potency result is “inactive”.
The result for `CCN(CC)Cc1ccc2cc(COC(=O)Nc3ccc(C(=O)NO)cc3)ccc2c1` reads 1.05 µM (active).
For `CCOC(=O)C1=C(C)NC(=S)NC1c1cccc(O)c1` (stereo not given) the value was 0.0469 µM (active); for `CC(C=CC(=O)NO)=C[C@@H](C)C(=O)c1ccc(N(C)C)cc1`, 0.469 µM (active); for `CNC(=O)Nc1ccc(-c2nc(N3CC4CCC(C3)O4)c3cnn(C4CCC5(CC4)OCCO5)c3n2)cc1`, 3.32 µM (active).
Turning to `COc1ccc(C(C)=O)c(O)c1`, the Potency result is “inactive”.
For `Nc1ccc(C(=O)Nc2cccc(-c3nc(N4CCOCC4)c4oc5ncccc5c4n3)c2)cn1` the value was 16.6 µM (active).
The result for `CC[C@H]1OC(=O)[C@H](C)[C@@H](O[C@H]2C[C@@](C)(OC)[C@@H](O)[C@H](C)O2)[C@H](C)[C@@H](O[C@@H]2O[C@H](C)C[C@H](N(C)C)[C@@H]2O)[C@](C)(OC)C[C@@H](C)C(=O)[C@H](C)[C@@H](O)[C@]1(C)O` reads “inactive”; that for `CCc1cnn2c(NCc3ccc[n+]([O-])c3)cc(N3CCCC[C@@H]3CCO)nc12`, 0.0187 µM (active).
The result for `Cc1cc(C(=O)NOCCO)c(Nc2ccc(I)cc2F)n(C)c1=O` reads “inactive”.
In the case of `C[C@H]1O[C@H](O[C@H]2[C@H](O)[C@@H](O)[C@@H](O[C@H]3[C@H](O)[C@@H](O)C(O)O[C@H]3CO)O[C@H]2CO)[C@H](O)[C@@H](O)[C@H]1N[C@H]1C=C(CO)[C@@H](O)[C@H](O)[C@@H]1O` (stereo not given in full), the Potency entry was “inactive”.
For `O=C(C[C@@H]1CC=CCCC(=O)O[C@H](c2ccccc2)CNC1=O)NCc1ccc(Cl)cc1` the value was 0.0012 µM (active); for `CC(C)NC[C@@H](C(=O)N1CCN(c2ncnc3c2[C@H](C)C[C@H]3O)CC1)c1ccc(Cl)cc1`, 16.6 µM (active); for `CCCCOc1ccc(C(=O)Nc2ccc(F)cc2F)cc1`, “inactive”.
For `Cn1cc(-c2ccc3ncc(Cc4ccc5ncccc5c4)n3n2)cn1` the value was “inactive”; for `O=C(O)C=Cc1ccc(Cn2ccnc2)cc1`, “inactive”; for `CC(=O)ON=C1C(c2c(O)[nH]c3cc(Br)ccc23)=Nc2ccccc21`, 11.8 µM (active).
On to `CC(=O)OCC(=O)[C@@]1(O)CC[C@H]2[C@@H]3CCC4=CC(=O)CC[C@]4(C)[C@@H]3C(=O)C[C@@]21C`, for which the Potency entry is “inactive”.
For `CCOC(=O)[C@H](CCc1ccccc1)N[C@@H](C)C(=O)N1[C@@H](C(=O)O)C[C@H]2CCC[C@@H]21` the value was 20.9 µM (active).
In the case of `COc1ccc2c(c1OC)C(=O)OC2[C@H]1c2c(cc3c(c2OC)OCO3)CCN1C` (stereo not given in full), the Potency was 2.09 µM (active).
On to `COc1ccc([C@@H]2CNC(=O)C2)cc1OC1CCCC1`, for which the Potency entry is “inactive”.
With `CCCCCCCCCCCC(CC1OC(=O)C1CCCCCC)OC(=O)C(CC(C)C)NC=O` (stereo not given), the Potency entry was “inactive”.
The result for `COC1=C(OC)C(=O)C(CC=C(C)CCC=C(C)CCC=C(C)CCC=C(C)CCC=C(C)CCC=C(C)CCC=C(C)CCC=C(C)CCC=C(C)CCC=C(C)C)=C(C)C1=O` reads “inactive”.
Turning to `Cc1cnc(Nc2ccc(N3CCN(C)CC3)cc2)nc1Nc1cccc(S(=O)(=O)NC(C)(C)C)c1`, the Potency was 3.32 µM (active).
The result for `CCOC(=O)[C@@H](N)Cc1ccc(-c2cc(O[C@H](c3ccc(Cl)cc3-n3ccc(C)n3)C(F)(F)F)nc(N)n2)cc1` reads 18.7 µM (active).
The result for `C[C@@H](Oc1ccc2[nH]nc(C=Cc3cnn(CCO)c3)c2c1)c1c(Cl)cncc1Cl` reads 4.18 µM (active); that for `COc1cc(OC)cc(-c2ccc3ncc4ccc(=O)n(-c5ccc(N6CCNCC6)c(C(F)(F)F)c5)c4c3c2)c1`, 5.9 µM (active); that for `O=C(O)C(=O)Nc1cccc(C2=NN=N[N]2)c1`, “inactive”.
Regarding `COC[C@H](NC(=O)c1cnc(C)s1)C(=O)N[C@@H](COC)C(=O)N[C@@H](Cc1ccccc1)C(=O)[C@@]1(C)CO1`, the Potency was 0.166 µM (active).
For `Oc1cc2c(cc1O)C1c3ccc(O)c(O)c3OCC1(O)C2` (stereo not given) the value was “inactive”; for `COc1cccc2c1C(=O)c1c(O)c3c(c(O)c1C2=O)C[C@@](O)(C(C)=O)C[C@H]3O[C@H]1C[C@H](N)[C@H](O)[C@H](C)O1`, 0.105 µM (active).
As to `Cc1cnc(NC(=O)Nc2cc(Br)c(C)cc2OC[C@@H]2CNCCO2)cn1`, the Potency is 3.72 µM (active).
The result for `COc1cc2c(cc1OC)[C@@H]1C(=O)c3ccc4c(c3O[C@@H]1CO2)C=CC(C)(C)O4` reads 8.33 µM (active).
For the molecule `CC(=O)O[C@H]1C[C@@H]2CC[C@H]3[C@H]4C[C@H]([N+]5(C)CCCCC5)[C@@H](OC(C)=O)[C@@]4(C)CC[C@@H]3[C@@]2(C)C[C@H]1N1CCCCC1`, the Potency result was “inactive”.
For `CNC(=O)c1ccc(Nc2cc(Nc3ccccc3S(=O)(=O)C(C)C)c3cc[nH]c3n2)nc1` the value was 6.62 µM (active); for `CO[C@@H]1[C@@H](O)[C@H](O)[C@@H](n2c3c(Cl)cccc3c3c4c(c5c6cccc(Cl)c6[nH]c5c32)C(=O)NC4=O)O[C@@H]1CO`, 2.64 µM (active).

The values above are taken from PubChem BioAssay (NCATS).
